Where “and” joins values, the source holds several entries; their conditions need not be identical. Equal entries are not always repeated. Values without a mark were called inactive. Inconclusive results are not listed. A call without a number means that no potency is given here. Calls of active or inactive are those of the source. Unless noted, calls follow the shape of the dose curve; as a rule, active = well fitted curve in the direction sought with a large enough effect; inconclusive = small, poorly fitted or top-dose-only effect, or another doubt; inactive = no such curve, though single readings can be large; an effect the other way counts as inactive or inconclusive.
Experiments:
[1] = biological target: DNA repair nuclease/redox regulator APEX1 (Homo sapiens) (UniProt P27695); experiment: qHTS Validation Assay for Inhibitors of the Human Apurinic/apyrimidinic Endonuclease 1 (APE1) (AID 1705; also: potency is read from the fitted curve at half-maximal effect)
Sequence of DNA repair nuclease/redox regulator APEX1 (Homo sapiens) (P27695 whole entry, looked up): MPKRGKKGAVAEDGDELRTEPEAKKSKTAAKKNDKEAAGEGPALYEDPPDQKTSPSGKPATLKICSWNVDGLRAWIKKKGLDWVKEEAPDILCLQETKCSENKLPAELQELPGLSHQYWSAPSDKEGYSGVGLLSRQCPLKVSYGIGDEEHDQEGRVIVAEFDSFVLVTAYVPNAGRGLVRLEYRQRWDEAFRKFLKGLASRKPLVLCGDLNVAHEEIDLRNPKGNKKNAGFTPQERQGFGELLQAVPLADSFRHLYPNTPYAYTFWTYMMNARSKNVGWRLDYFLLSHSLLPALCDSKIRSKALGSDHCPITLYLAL
Outline: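 Activity read as rising fluorescence (598 nm emission, 525 nm excitation) from incision of a TAMRA/BHQ-2 duplex carrying a THF abasic site (50 nM). Compound and enzyme sat 15 min at RT before substrate start; signal change between first and third 60-s reads.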

[2] = qHTS for differential inhibitors of proliferation of Plasmodium falciparum line 7G8 (AID 1815);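 also: parasite growth measured after three days of incubation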; also: potency is read from the fitted curve at half-maximal effect
[3] = qHTS for differential inhibitors of proliferation of Plasmodium falciparum line GB4 (AID 1816); conditions: Potency: Plasmodium falciparum GB4 proliferation inhibition;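 also: parasite growth measured after 72 h incubation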; also: potency is read from the fitted curve at half-maximal effect
[4] = qHTS for differential inhibitors of proliferation of Plasmodium falciparum line 3D7 (AID 1876); also: potency is read from the fitted curve at half-maximal effect
[5] = Cell Viability - HUV-EC-C (AID 542);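 also: cells exposed to compound for 40 hours; nearly all actives have a fitted effect of over 35% in size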; also: potency is read from the fitted curve at half-maximal effect
Outline: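 CellTiter-Glo luminescence measured ATP loss in HUV-EC-C cells (1000/well) after 40 hr compound exposure at 37 °C, in complete culture medium. Concentration-response data were Hill-fitted to give AC50.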

[6] = Cell Viability - Renal Proximal Tubule (AID 545); conditions: renal proximal tubule cells viability; at 91.7 µM (top of the series), primary cells of rat origin unless noted;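 also: cells exposed to compound for 40 hours; nearly all actives have a fitted effect of over 40% in size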
Outline: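 Viability taken as intracellular ATP (CellTiter-Glo luminescence) after 40 hr, 37 °C compound treatment of primary proximal tubule cells from rat kidney, 1000 cells/well; Hill-equation fits of qHTS concentration-response data gave AC50.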

[7] = Cell Viability - Mesenchymal (AID 546);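 also: cells exposed to compound for 40 hours before reading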
Outline: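 CellTiter-Glo luminescence (intracellular ATP, 20 min room temperature) after 40 hr compound exposure at 37 °C of 1000 glomerulus-derived human kidney mesenchymal cells/well; AC50 values obtained by fitting qHTS concentration-response data to the Hill equation.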

[8] = Cellular Toxicity (caspase-3) HepG2 (AID 654);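 also: cells exposed to compound for 16 hours before reading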
Outline: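 Caspase 3/7 activation is measured as a luminescence increase (aminoluciferin substrate) after 16 h compound exposure of human hepatocarcinoma HepG2 cells. AC50 values are Hill fits, scaled between DMSO baseline and 100 uM tamoxifen stimulation.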

[9] = Cellular Toxicity (caspase-3) HUV-EC-C (AID 656)
Outline: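 Luminescent Caspase-Glo 3/7 readout after 16 h, 37 °C compound exposure of HUV-EC-C endothelial cells, 1000 per well, complete medium. AC50 derived by Hill fitting, with DMSO as baseline and 100 uM tamoxifen as full activation.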

[10] = Cellular Toxicity (caspase-3) BJ (AID 658)
Outline: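 Caspase-Glo 3/7 luminescence, read 1 hr after reagent at room temperature, in normal BJ fibroblasts exposed 16 hours at 37 °C. AC50 values from Hill-equation concentration-response, scaled between DMSO basal and 10 uM staurosporine as 100%.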

[11] = Cellular Toxicity (caspase-3) MRC-5 (AID 659)
Outline: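 Luminescent Caspase-Glo 3/7 read-out (1 h, room temperature) after a 16 h, 37 °C compound exposure of MRC-5 lung fibroblasts at 1500 cells/well. Concentration-response AC50 from Hill equation; 0% DMSO, 100% 10 uM staurosporine.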

[12] = Cellular Toxicity (caspase-3) Mesangial (AID 660);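 also: combined caspase 3 and 7 activity read by Caspase-Glo luminescence; cells exposed to compound for 16 h before the caspase read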
Outline: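 Caspase 3/7 activation measured by Caspase-Glo 3/7 luminescence (20 min, room temperature) following 16 h exposure of mesangial cells (1000/well); AC50 from Hill-equation fit, normalized to DMSO and 100 uM tamoxifen.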

[13] = Cellular Toxicity (caspase-3) H-4-II-E (AID 663);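 also: cells exposed to compound for 16 hr before readout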
Outline: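 Caspase 3/7 activation measured by luminescent aminoluciferin substrate cleavage after 16 hr compound treatment of H-4-II-E cells in complete medium. Increase normalized between DMSO (basal) and 100 uM tamoxifen (100%); Hill-equation AC50 from concentration-response.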

[14] = Cellular Toxicity (caspase-3) NIH 3T3 (AID 666)
Outline: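 Caspase-Glo 3/7 luminescence reported caspase activation in 1000 NIH 3T3 cells/well after 16 h compound exposure at 37 C. DMSO set basal and 100 uM tamoxifen set 100% stimulation; concentration-response modeled with the Hill equation for AC50.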

[15] = Cellular Toxicity (caspase-3) Renal Proximal Tubule (AID 667); conditions: renal proximal tubule cells; at 91.7 µM (top of the series), primary cells freshly taken from rat, solvent-only wells 0%, staurosporine 100% unless noted;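 also: cells exposed to compound for 16 hours at 37 °C before detection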
Outline: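 Caspase 3/7 activation measured by luminescent aminoluciferin release in primary rat proximal tubule cells after 16 hr compound exposure at 37 °C. AC50 from Hill-fitted concentration-response, scaled between DMSO and 10 uM staurosporine.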

[16] = qHTS Assay for Identification of Small Molecule Inducers of Hypoxia Response (AID 2120; active = well fitted curve in the direction sought with a large enough effect in the signal ratio, with a control signal flat, not every such curve was filed as active; the % refers to the signal ratio)
Outline: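 Reporter induction read as the CCF4 blue/green (460nm/530nm) emission ratio after 2.5 h dye loading at room temperature. ME-180 HRE-beta-lactamase cells received titrated compounds for 17 h at 37 degrees Celsius; AC50 values derived.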

[17] = qHTS assay for small molecule activators of the p53 signaling pathway (AID 651743; active = well fitted activation curve with a large enough effect in the signal ratio, not every such curve was filed as active; the % refers to the signal ratio); conditions: HCT-116 p53RE-bla, beta-lactamase FRET ratio, 16 h; activation: active compounds read high
Outline: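 After 16 hours compound treatment at 37 C, HCT-116 cells stably expressing p53RE-driven beta-lactamase were loaded with LiveBLAzer B/G FRET substrate for 2 hours at room temperature. Fluorescence intensity served as the p53 activation read-out.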

[18] = biological target: Tumor necrosis factor (Homo sapiens) (UniProt P01375); experiment: qHTS assay to identify small molecules that stimulate Tumor Necrosis Factor-alpha (TNF-alpha) secretion (AID 651757; active = well fitted curve in the direction sought with a large enough effect in the signal ratio; the % refers to the signal ratio)
Sequence of Tumor necrosis factor (Homo sapiens) (P01375 whole entry, looked up): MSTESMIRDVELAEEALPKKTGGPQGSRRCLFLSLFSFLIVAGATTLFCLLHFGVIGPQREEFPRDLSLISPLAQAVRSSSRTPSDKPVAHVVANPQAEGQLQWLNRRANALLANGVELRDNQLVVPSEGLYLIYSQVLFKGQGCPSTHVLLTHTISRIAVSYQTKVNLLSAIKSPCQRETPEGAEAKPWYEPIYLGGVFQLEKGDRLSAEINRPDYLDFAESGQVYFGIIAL
Outline: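 Secreted TNF-alpha quantified by TR-FRET sandwich of two labeled anti-TNF-alpha antibodies, incubated 3 hr at room temperature. Preceded by 17 hr, 37 C compound treatment of THP-1 cells at 3000 cells/well.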

[19] = qHTS assay for small molecule agonists of the antioxidant response element (ARE) signaling pathway measured by Nrf2-dependant transcriptional activity - cell viability counter screen (AID 720653; active = well fitted curve in the direction sought with a large enough effect in the repeat runs; an effect the other way counts as inactive or inconclusive); conditions: ARE-bla HepG2 viability, CellTiter-Glo ATP luminescence, 16 h; active compounds read low
Outline: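 Cytotoxicity counter screen: intracellular ATP quantified by CellTiter-Glo luminescence in the same ARE-bla HepG2 plates, after 16 h compound exposure and a 2 h beta-lactamase substrate step.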

[20] = qHTS assay for cell viability of HEK293 cells (AID 743288); conditions: ATP luminescence (CellTiter-Glo), 18 h; max response: active compounds read low; also: nearly all actives have a fitted effect of over 50% in size
Outline: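 Readout is luciferase-coupled ATP content (CellTiter-Glo luminescence, 30 min room temperature) as a measure of metabolically competent cells. Parental HEK293 cells were plated 5 h or more before compound addition, then treated 18 h at 37 C.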

SMILES: CCc1c(C(=O)OC)ncc2[nH]c3cc(OC)c(OC)cc3c12
- Potency [1]: 6.31 µM (active)
- Potency [2]: 7.94 µM (active)
- Potency [3]: 12.6 µM (active)
- Potency [4]: 12.6 µM (active)

SMILES: CCCN1CCc2cc(O)cc3c2C1Cc1ccc(O)c(O)c1-3 (stereo unspecified)
- Potency [1]: inactive
- Potency [2]: 5.01 µM (active)
- Potency [3]: 3.16 µM (active)
- Potency [4]: 2.51 µM (active)

SMILES: CNCC[C@@H](Oc1ccc(C(F)(F)F)cc1)c1ccccc1
- Potency [1]: inactive

SMILES: CCCN1CCc2cccc3c2C1Cc1ccc(O)c(O)c1-3 (stereo unspecified)
- Potency [1]: inactive
- Potency [2]: 2.24 µM (active)
- Potency [3]: 2 µM (active)
- Potency [4]: 2.51 µM (active)

SMILES: CNC(=O)O/N=C/C(C)(C)SC
- Potency [5]: inactive
- activity change, negative = cytotoxicity [6]: -3.02% [at 91.7 µM]
- outcome [7]: inactive
- outcome [8]: inactive
- outcome [9]: inactive
- outcome [10]: inactive
- outcome [11]: inactive
- outcome [12]: inactive
- outcome [13]: inactive
- outcome [14]: inactive
- caspase-3 activation [15]: -0.514% [at 91.7 µM]
- outcome [16]: inactive
- activation [17]: -1.27% and -5.37% and -5.16%
- outcome [18]: inactive
- max response [19]: 2.17% and 5.56%
- max response [20]: -1.1% and -12.4% and -2.16%

SMILES: CC(C)[C@@]1(NC(=O)[C@@H]2C[C@@H]3c4cccc5[nH]cc(c45)C[C@H]3N(C)C2)O[C@@]2(O)C3CCCN3C(=O)[C@H](Cc3ccccc3)N2C1=O (stereo partly specified)
- Potency [1]: inactive
- Potency [2]: 0.316 µM (active)
- Potency [3]: 1.12 µM (active)
- Potency [4]: 1 µM (active)

SMILES: C[C@]12CC[C@H](O)CC1=CCC1C2CC[C@]2(C)C(=O)CC[C@@H]12 (stereo partly specified)
- Potency [1]: inactive
- Potency [2]: inactive
- Potency [3]: inactive
- Potency [4]: inactive

SMILES: CC(C)C[C@H]1C(=O)N2CCCC2[C@]2(O)O[C@](NC(=O)[C@@H]3C=C4c5cccc6[nH]c(Br)c(c56)C[C@H]4N(C)C3)(C(C)C)C(=O)N12 (stereo partly specified)
- Potency [2]: 0.891 µM (active)
- Potency [3]: 1.78 µM (active)
- Potency [4]: 2 µM (active)

SMILES: C=CCc1ccc2c(c1)OCO2
- Potency [5]: inactive
- activity change, negative = cytotoxicity [6]: 1.52% [at 91.7 µM]
- outcome [7]: inactive
- outcome [8]: inactive
- outcome [9]: inactive
- outcome [10]: inactive
- outcome [11]: inactive
- outcome [12]: inactive
- outcome [13]: inactive
- outcome [14]: inactive
- caspase-3 activation [15]: -2.37% [at 91.7 µM]
- outcome [16]: inactive
- activation [17]: -1.35%
- outcome [18]: inactive
- max response [19]: -4.7%
- max response [20]: -8.48%

SMILES: O=C(OC1CCN(CCCl)CC1)C(c1ccccc1)c1ccccc1
- Potency [1]: inactive
- Potency [2]: 7.94 µM (active)
- Potency [3]: 5.62 µM (active)
- Potency [4]: 12.6 µM (active)

SMILES: c1ccc(N=Nc2ccccc2)cc1
- Potency [5]: inactive
- activity change, negative = cytotoxicity [6]: -6.36%
- outcome [7]: inactive
- outcome [8]: inactive
- outcome [9]: inactive
- outcome [10]: inactive
- outcome [11]: inactive
- outcome [12]: inactive
- outcome [13]: inactive
- outcome [14]: inactive
- caspase-3 activation [15]: 1.95%
- outcome [16]: inactive
- activation [17]: -2.32% and -5.83%
- outcome [18]: inactive
- max response [19]: -6.06% and -16.5%
- max response [20]: 1.24% and -11.6%

SMILES: ClC1=C(Cl)C2(Cl)C3C(Cl)C=CC3C1(Cl)C2(Cl)Cl (stereo unspecified)
- Potency [5]: inactive
- activity change, negative = cytotoxicity [6]: -2.85%
- outcome [7]: inactive
- outcome [8]: inactive
- outcome [9]: inactive
- outcome [10]: inactive
- outcome [11]: inactive
- outcome [12]: inactive
- outcome [13]: inactive
- outcome [14]: inactive
- caspase-3 activation [15]: 2.29%
- outcome [16]: inactive
- activation [17]: 1.8%
- outcome [18]: inactive
- max response [19]: -10.5%
- max response [20]: -13.7%

SMILES: CCOCN(C(=O)CCl)c1c(C)cccc1CC
- Potency [5]: 25.1 µM (active)
- activity change, negative = cytotoxicity [6]: -103% (active)
- outcome [7]: inactive
- outcome [8]: inactive
- outcome [9]: inactive
- outcome [10]: inactive
- outcome [11]: inactive
- outcome [12]: inactive
- outcome [13]: inactive
- outcome [14]: inactive
- caspase-3 activation [15]: 0.858%
- outcome [16]: inactive
- activation [17]: -6.37% and -3.12%
- outcome [18]: inactive
- max response [19]: -15.8% and -13.8%
- max response [20]: -18.2% and -18.7%

SMILES: C/C=C/c1ccc2c(c1)OCO2
- Potency [5]: inactive
- activity change, negative = cytotoxicity [6]: -9.95% [at 91.7 µM]
- outcome [7]: inactive
- outcome [8]: inactive
- outcome [9]: inactive
- outcome [10]: inactive
- outcome [11]: inactive
- outcome [12]: inactive
- outcome [13]: inactive
- outcome [14]: inactive
- caspase-3 activation [15]: -4.01% [at 91.7 µM]
- outcome [16]: inactive
- activation [17]: -2.48%
- outcome [18]: inactive
- max response [19]: -6.6%
- max response [20]: -1.69%

SMILES: O=S1OCC2C(CO1)C1(Cl)C(Cl)=C(Cl)C2(Cl)C1(Cl)Cl (stereo unspecified)
- Potency [5]: inactive
- activity change, negative = cytotoxicity [6]: -22.1% [at 91.7 µM]
- outcome [7]: inactive
- outcome [8]: inactive
- outcome [9]: inactive
- outcome [10]: inactive
- outcome [11]: inactive
- outcome [12]: inactive
- outcome [13]: inactive
- outcome [14]: inactive
- caspase-3 activation [15]: 8.37% [at 91.7 µM]
- outcome [16]: inactive
- activation [17]: -4.01%
- outcome [18]: inactive
- max response [19]: 13.3%
- max response [20]: -13.5%

SMILES: ClC1=C(Cl)C2(Cl)C3C4C=CC(C4)C3C1(Cl)C2(Cl)Cl (stereo unspecified)
- Potency [5]: inactive
- activity change, negative = cytotoxicity [6]: 4.94% [at 91.7 µM]
- outcome [7]: inactive
- outcome [8]: inactive
- outcome [9]: inactive
- outcome [10]: inactive
- outcome [11]: inactive
- outcome [12]: inactive
- outcome [13]: inactive
- outcome [14]: inactive
- caspase-3 activation [15]: -0.505% [at 91.7 µM]
- outcome [16]: inactive
- activation [17]: 0.0105%
- outcome [18]: inactive
- max response [19]: -5%
- max response [20]: -24.9%

— PubChem BioAssay (NCATS)
